Results: PubChem BioAssay AID504766 (The Scripps Research Institute Molecular Screening Center, 2011)
Values joined by “and” are separate entries in the source; they are usually repeats but may differ in a detail not shown here. Identical values can stand only once. Screen size: about 340,000 compounds; about 3,400 (1%) were called active.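 The calls were made as follows: active = inhibition above the mean over all tested compounds plus 3 SD (cut at about 4.2% in these data); inactive = the rest.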 Shown is part of a subset that was picked to be rich in actives. The source holds several records for some structures; these can differ, active in one and inactive in another.

Target: Nuclear receptor subfamily 0 group B member 1 (Homo sapiens) (UniProt P51843)
Experiment: relief of DAX1 transcriptional repression – cell-based, HEK293, Gal4-DAX1, luciferase luminescence, primary screen (AID 504766);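 also: 0% = DAX1-transfected cells with DMSO and 100% = empty-vector control cells with DMSO; inhibition shows as a rise in luminescence from relieved DAX1 repression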
Conditions: HEK293 Gal4-DAX1 luciferase reporter, at 6.75 µM, stronger effect = higher value

Chain of Nuclear receptor subfamily 0 group B member 1 (Homo sapiens) (P51843 207-470 limits assumed): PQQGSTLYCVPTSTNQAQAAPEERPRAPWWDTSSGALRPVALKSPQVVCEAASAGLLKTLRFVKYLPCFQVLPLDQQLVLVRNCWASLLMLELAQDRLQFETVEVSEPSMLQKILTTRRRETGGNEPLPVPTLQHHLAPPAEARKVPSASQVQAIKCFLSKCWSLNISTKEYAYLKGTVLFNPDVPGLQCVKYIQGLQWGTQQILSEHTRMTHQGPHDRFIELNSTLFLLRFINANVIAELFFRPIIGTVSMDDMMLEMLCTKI

| Compound | inhibition |
| --- | --- |
| CCN(CC)C(=O)C1=C(C)N(Cc2ccc(C(C)(C)C)cc2)C(=O)C(CC(=O)NCc2cccc3ccccc23)C1 (stereo not drawn) | -0.14% (inactive) |
| CC(=O)c1ccc(OCC(=O)N(C)C2CCS(=O)(=O)C2)cc1 (stereo not drawn) | -0.31% (inactive) |
| CCCCCCNC(=O)O[C@]12C[C@@H](C(=O)OC)[C@@H](C(=O)OC)C[C@@]1(O)CN(S(=O)(=O)c1ccc(C)cc1)C2 | 0.26% (inactive) |
| Cc1cc(C)c2cc(C#N)c(N3CCNCC3)nc2c1 | 0.35% (inactive) |
| Cn1c(CNc2nc(-c3ccccc3)cs2)nnc1SCC(=O)c1ccccc1 | -1.22% (inactive) |
| CC1CN(C(=S)Nc2ccccc2F)CC(C)O1 (stereo not drawn) | -0.08% (inactive) |
| COc1ccccc1-n1c(SCC(=O)Nc2ccc(Cl)cc2)nc(O)c(Cc2ccccc2)c1=O | 1.11% (inactive) |
| CCOC(=O)c1cn[nH]c1NC(=S)Nc1ccccc1 | 6.19% (active) |
| O=C1CC(c2ccccc2)CC(O)=C1C=NCCN1CCOCC1 (stereo not drawn) | -0.18% (inactive) |
| COc1ccc(NC(=O)C2COc3ccccc3O2)cc1 (stereo not drawn) | 5.29% (active) |
| COc1ccc(Cl)cc1C(=O)Nc1ccc(N(C)C(C)=O)cc1 | -0.13% (inactive) |
| O=C(CSc1ccc(Cl)cc1)NC1CC1 | 0.27% (inactive) |
| COc1ccc(C(=O)OCC(=O)NCC2CCCO2)cc1[N+](=O)[O-] (stereo not drawn) | 4.91% (active) |
| CCCCCCn1c(=O)n2n(c1=O)C[C@]1(OC(=O)NCc3ccc(OC)c(OC)c3)CN(S(=O)(=O)c3ccc(C)cc3)C[C@]1(O)C2 | -0.07% (inactive) |
| O=C(Nc1ccc(S(=O)(=O)N2CCCCC2)cc1)C1CC(=O)N(c2ccc(F)cc2)C1 (stereo not drawn) | -1.03% (inactive) |
| C[C@H](CO)N1C[C@H](C)[C@@H](CN(C)C(=O)c2cnccn2)Oc2ncc(Br)cc2C1=O | -0.09% (inactive) |
| Cc1cccc(Nc2nc(-c3ccccc3)cs2)n1 | 7.24% (active) |
| Nc1cc(C(=O)N2CCN(c3ccccc3Cl)CC2)ccc1N1CC2CC(C1)c1cccc(=O)n1C2 (stereo not drawn) | 2.59% (inactive) |
| CCn1c(SCC(=O)N2CCCC2=O)nc2ccccc21 | 1.3% (inactive) |
| CN1CCN(c2ccncc2S(=O)(=O)N2CCCC2)CC1 | 0.96% (inactive) |
| Nc1ccc(C(=O)Nc2ccccc2N)cc1 | 22.7% (active) |
| O=S(=O)(c1cccc(C(F)(F)F)c1)N1c2ccccc2-n2cccc2C1c1cccnc1 (stereo not drawn) | 0.07% (inactive) |

| Compound | inhibition |
| --- | --- |
| Cc1cccc(NC(=O)CN2C(=O)CNC2=O)c1 | 1.34% (inactive) |
| N/C(=N\OC(=O)c1ccc([N+](=O)[O-])cc1)c1ccccn1 | 0.14% (inactive) |
| C=CCN1CCN(c2ccncc2S(=O)(=O)N2CCN(C)CC2)CC1 | 1.7% (inactive) |
| CCOC(=O)C1C(c2ccc(OC)c(OC)c2)c2c([nH][nH]c2=O)CC1(C)O (stereo not drawn) | 0.5% (inactive) |
| O=C(NNC(=O)c1ccc2ccccc2c1)c1ccc(Cl)cc1 | -1.29% (inactive) |
| Nc1nnc(SCC(=O)Nc2ccc3nc(SCC(=O)Nc4ccccc4)sc3c2)s1 | -3.13% (inactive) |
| CCC(C)(C)NC(=O)C(c1ccc(O)cc1)N(C(=O)Cn1nnc2ccccc21)c1ccc(NC(C)=O)cc1 (stereo not drawn) | 0.14% (inactive) |
| O=C(C1CCCO1)N1CCN(C(=O)C23CC4CC(CC(C4)C2)C3)CC1 (stereo not drawn) | -0.78% (inactive) |
| CN(C)/C=C(/C(=O)c1ccccc1)S(=O)(=O)c1ccc(Cl)cc1 | -0.08% (inactive) |
| N#Cc1c(C(F)(F)F)cc(-c2ccccc2)nc1SCC(=O)N1CCOCC1 | -0.64% (inactive) |
| Brc1ccc(C2CC(c3ccccc3)=Nc3ccccc3N2)cc1 (stereo not drawn) | 4.28% (active) |
| CC(NC(=O)c1cc(=O)[nH]c2ccccc12)c1ccc(F)cc1F (stereo not drawn) | 0.16% (inactive) |
| Cc1cccc(C(=O)OCC(=O)Nc2sccc2C(N)=O)c1C | 0.47% (inactive) |
| Cc1ccc(-c2ccc(CN3C(C(C)C)C(=O)N(Cc4cn(CCC5OCCO5)nn4)CCS3(=O)=O)cc2)cc1 (stereo not drawn) | -1.47% (inactive) |
| Cc1ccc(NC(=O)CN(C)CC(=O)Nc2cccc(F)c2)cc1[N+](=O)[O-] | -3.16% (inactive) |
| O=C(CN1CCN(Cc2ccccc2)CC1)NC(c1ccccc1)c1ccccc1 | -1.74% (inactive) |
| Cc1cccc(NC(=O)C(C)SCc2ccccc2)c1 (stereo not drawn) | -1.2% (inactive) |
| COc1ccc(OC)c(NC(=O)C2CCCN2S(=O)(=O)c2ccc3c(c2)CC(C)N3C(C)=O)c1 (stereo not drawn) | 1.18% (inactive) |
| CC1(c2cccc(Br)c2)NC(=O)N(CC(=O)NCCC2=CCCCC2)C1=O (stereo not drawn) | 1.45% (inactive) |
| Cc1cc2ccccc2n1CCC(=O)O | 6.77% (active) |
| O=C(Nc1cccn(Cc2ccccc2Cl)c1=O)NC1CCCCC1 | -1.6% (inactive) |
| COc1ccccc1C(=O)NC(=S)Nc1ccc(N2CCOCC2)cc1 | 0.43% (inactive) |

| Compound | inhibition |
| --- | --- |
| COc1ccc(-c2nnc(SC(C)C#N)o2)cc1 (stereo not drawn) | 4.68% (active) |
| COc1cc(C(=O)N2CCOC23CCN(Cc2ccccc2)CC3)cc(OC)c1OC | 2.69% (inactive) |
| O[C@H]1C[C@H](c2ccc(Cl)cc2)N(Cc2cccs2)C[C@@H]1n1cc(C2CC2)nn1 | 0.67% (inactive) |
| CC1(C)CC(=O)C/C(=N\NC(=O)c2cccs2)C1 | -0.39% (inactive) |
| c1cnn(-c2cc(N3CCOCC3)ncn2)c1 | 0.28% (inactive) |
| CN1CCN(/N=C/c2ccc(-c3ccc([N+](=O)[O-])cc3)o2)CC1 | 4.57% (active) |
| Cc1ccccc1-c1ccc2c(c1)O[C@@H](CN(C)Cc1ccc(C(=O)O)cc1)[C@@H](C)CN([C@H](C)CO)S2(=O)=O | -0.49% (inactive) |
| CCOC(=O)c1cc(-c2sc(NC(=O)c3ccccc3)nc2C)n(Cc2ccccc2)n1 | -1.03% (inactive) |
| CC(C)C(=O)N1CCN(CCN=CC2=C(O)CC(c3ccco3)CC2=O)CC1 (stereo not drawn) | 5.43% (active) and 1.58% (inactive) |
| O=C(CN1CCN(c2ccccc2F)CC1)c1ccc2c(c1)OCO2 | -0.06% (inactive) |
| CC1CCN(C(=O)CSc2nnc(-c3ccco3)n2N)CC1 | 1.88% (inactive) |
| CCN(CC)C(=O)C1=C(C)N(Cc2ccccc2)C(=O)C(CC(=O)NC(c2ccccc2)c2ccccc2)C1 (stereo not drawn) | -0.09% (inactive) |
| O=C(Nc1ccc(Cl)cn1)c1ccccc1-c1ccccc1 | 1.12% (inactive) |
| Cc1cccc(C(=O)NC2CCN(CC(=O)Nc3cccc(Cl)c3)CC2)c1 | 0.29% (inactive) |
| CCc1cccc(CC)c1N1C(=O)CC(Sc2ccccc2N)C1=O (stereo not drawn) | 2.47% (inactive) |
| CC1(C)C2CCC1(C)C(OC(=O)c1ccc(O)cc1)C2 (stereo not drawn) | 4.45% (active) |
| COc1ccc(S(=O)(=O)N2CCN(CC(=O)N3CCNC3=O)CC2)cc1OC | 0.75% (inactive) |
| Nc1ccc(S(=O)(=O)NC(=O)c2ccccc2)cc1 | 1.24% (inactive) |
| COc1ccc(NC(=O)CN(C)C(=O)c2cc(C)oc2C)cc1 | -0.29% (inactive) |
| COC(=O)c1sccc1NC(=O)c1ccc(Cl)cc1 | 0.77% (inactive) |
| COC(=O)C1NN=C(C(=O)c2ccc(Br)cc2)C1c1cccc(Br)c1 (stereo not drawn) | 5.4% (active) |
| COC(=O)c1cccc(N(C(=O)CNC(=O)c2cccs2)C(C(=O)NCC2CCCO2)c2ccc(OC)c(OC)c2)c1 (stereo not drawn) | 4.73% (active) |

| Compound | inhibition |
| --- | --- |
| CC(=O)c1ccc(NC(=O)CSC(=S)N2CCCC2)cc1 | -0.17% (inactive) |
| N#Cc1c(C(F)(F)F)cc(-c2ccc(Cl)cc2)nc1SCC(=O)O | 4.58% (active) |
| CC(=O)Nc1cccc(C(=O)OCN2C(=O)c3ccccc3C2=O)c1 | 0.92% (inactive) |
| Cc1occc1-c1nnc(SCC(=O)NC2CCCCC2)o1 | 0.12% (inactive) |
| CCN1CCCC1CNC(=O)c1ccc2c(c1)NC(=O)/C(=C\c1ccccc1F)S2 (stereo not drawn) | 1.21% (inactive) |
| COc1cccc(OC)c1C(=O)Nc1ccc2c(c1)n(C)c(=O)n2C | 1.46% (inactive) |
| COc1ccc(-c2nnc(SC(=O)N3c4ccccc4Sc4ccccc43)o2)cc1 | -1.53% (inactive) |
| CC(=O)NN1C(=O)c2ccccc2NC1c1ccccc1 (stereo not drawn) | -1.71% (inactive) |
| Cc1cccc(OCCC(=O)Nc2ccccc2C(N)=O)c1 | -0.79% (inactive) |
| O=C(c1cccc(F)c1)N1CCC(O)(c2cccnc2)CC1 | 1.7% (inactive) |
| CC(OC(=O)c1cccnc1Cl)C(=O)NC1CCCCC1 (stereo not drawn) | 2.75% (inactive) |
| Cc1nn(CC(=O)N2CCCCC2)c(=O)c2nn(-c3ccccc3)c(C)c12 | 0.17% (inactive) |
| CCc1ccccc1NC(=O)CN1CCN(C(=O)c2cc(C3CC3)nn2-c2ccccc2)CC1 | -0.77% (inactive) |
| CCOC(OCC)c1ccc(/C=C\c2nccc(N)n2)cc1 | 4.34% (active) |
| C[C@H]1CN([C@@H](C)CO)C(=O)c2cc(Br)cnc2O[C@H]1CN(C)S(=O)(=O)c1cccs1 | 0.93% (inactive) |
| CC(Sc1ncnc2c1cnn2-c1ccccc1)C(=O)Nc1ccc(N2CCOCC2)cc1 (stereo not drawn) | -0.48% (inactive) |
| CCOC(=O)c1ccc(NC(=S)Nc2cc(C)cc(C)n2)cc1 | 1.42% (inactive) |
| O=C(c1ccco1)N1CCN(CCOc2ccccc2)CC1 | 3.53% (inactive) |
| COc1ccc(C(=O)Nc2nncs2)c(OC)c1 | 5.95% (active) |
| COc1ccc(NC2CCCN(C(=O)c3ccccc3-c3ncc[nH]3)C2)cc1 (stereo not drawn) | -0.18% (inactive) |
| CNC(=O)C[C@H]1C(=O)N(c2ccc(OC)cc2)C[C@@H]1Cc1ccccc1 | 0.14% (inactive) |
| CCNc1nc(-c2cc3ccccc3o2)cs1 | 4.56% (active) |
